Results published in PubChem BioAssay (EPA / NIEHS).
Values joined by “and” are separate entries in the source; they are usually repeats but may differ in a detail not shown here. Equal values may be shown once. Some compounds were tested as several samples or in several runs, with calls that do not always agree. Active and inactive are the calls of the source. How the source made its calls: active means hit-call score of the fitted dose curve at least 0.9, where 1 is the maximum; inactive means score below 0.9.

What was measured:
[1] = ATG_E_Box_CIS: Attagene CIS-FACTORIAL HepG2 Assay for human Enhancer Box (E-box) (AID 2282936); conditions: HepG2 E-box cis-reporter transcription, actives raise or lower the signal
Summary of the method: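 HepG2 cells transiently transfected with multiplexed cis-element reporter units, dosed 24 h; reporter mRNA quantified by RT-PCR, 6-FAM labelling, HpaI digestion and capillary electrophoresis. E-box (USF1) signal fitted bidirectionally vs DMSO.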

[2] = ATG_EGR_CIS: Attagene CIS-FACTORIAL HepG2 Assay for human Early Growth Response 1 (EGR1) (AID 2282938); conditions: HepG2 Attagene CIS-FACTORIAL EGR reporter mRNA; actives raise or lower the signal
Summary of the method: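 Activity is taken as induction or loss of reporter mRNA versus DMSO, fitted bidirectionally. Transcripts from cis-regulated reporter units in transiently transfected HepG2 were measured after 24 h by RT-PCR with capillary electrophoresis.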

[3] = ATG_M_19_CIS: Attagene CIS-FACTORIAL HepG2 Assay for M19 Transcription Factor (Internal Marker) (AID 2282939); conditions: HepG2 Attagene CIS-FACTORIAL M19 internal marker reporter; actives raise or lower the signal
Summary of the method: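 Chemical-treated HepG2 (24 h) with MRTU constructs; reporter transcripts detected by fluorescent RT-PCR fragment analysis on capillary electrophoresis. Internal background marker, DMSO as baseline.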

[4] = ATG_ERE_CIS: Attagene CIS-FACTORIAL HepG2 Assay for Estrogen Response Element (ERE) (AID 2282940); conditions: HepG2 ERE cis-reporter, Attagene RNA transcript; actives raise or lower the signal
Summary of the method: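 Human liver cells (HepG2) bearing transiently transfected, promoter-regulated reporter units were exposed 24 h. Reporter mRNA induction was detected by capillary electrophoresis of labelled RT-PCR products and fitted bidirectionally to DMSO.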

[5] = ATG_Ets_CIS: Attagene CIS-FACTORIAL HepG2 Assay for human Erythroblast Transformation Specific (ETS) (AID 2282941); conditions: HepG2 ETS cis-reporter transcription, actives raise or lower the signal
Summary of the method: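 Human HepG2 hepatoma cells were transiently transfected with promoter-driven reporter constructs and treated for 24 hours. Reporter transcripts were quantified by RT-PCR with fluorescent primer extension; bidirectional curve fitting used DMSO as reference.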

[6] = target: Hepatocyte nuclear factor 3-beta (Homo sapiens) (UniProt Q9Y261); experiment: ATG_FoxA2_CIS: Attagene CIS-FACTORIAL HepG2 Assay for human Forkhead box A2 (FOXA2) (AID 2282942); conditions: HepG2 cis-reporter transcription factor activity, 24 h; actives raise or lower the signal
Summary of the method: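 Reporter transcript induction is measured by fluorescence after capillary electrophoresis of RT-PCR products from HepG2 cells exposed 24 h. Cis-regulated reporter units report endogenous factor activity; curves fitted both directions against DMSO.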

[7] = ATG_FoxO_CIS: Attagene CIS-FACTORIAL HepG2 Assay for human Forkhead box O (FoxO) (AID 2282943); conditions: HepG2 Attagene cis-reporter, FoxO element, mRNA; actives raise or lower the signal
Summary of the method: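 Read-out: fluorescence of 6-FAM-labelled reporter cDNA fragments resolved by capillary electrophoresis. Transiently transfected HepG2 cells were dosed for 24 h; activity fitted in both directions relative to DMSO controls.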

[8] = ATG_GATA_CIS: Attagene CIS-FACTORIAL HepG2 Assay for human GATA Binding Protein (AID 2282944); conditions: HepG2 GATA cis-element reporter, Attagene multiplex mRNA; actives raise or lower the signal
Summary of the method: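 Transfected cis-reporter HepG2 cells were treated with chemicals for 24 hours. Total RNA was then converted to cDNA, amplified with reporter-specific primers and analysed by fluorescent capillary electrophoresis, using DMSO-treated wells as baseline.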

[9] = ATG_GLI_CIS: Attagene CIS-FACTORIAL HepG2 Assay for human Zinc Finger Protein GLI1 (AID 2282945); conditions: HepG2, Attagene cis-factorial reporter mRNA, GLI element; actives raise or lower the signal
Summary of the method: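 Transiently transfected HepG2 cells report endogenous transcription factor activity via cis-element-driven reporter units. After 24 h compound exposure, reporter mRNA was measured by RT-PCR with capillary electrophoresis; bidirectional fitting against DMSO baseline.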

[10] = target: Bile acid receptor (Homo sapiens) (UniProt Q96RI1); experiment: ATG_IR1_CIS: Attagene CIS-FACTORIAL HepG2 Assay for human Nuclear Receptor Subfamily 1 Group H Member 4 (NR1H4), IR1 submotif (AID 2282946); conditions: IR1 reporter transcription, actives raise or lower the signal
Summary of the method: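 HepG2 cells transiently transfected with multiple cis-promoter-driven reporter units to measure endogenous transcription factor activity; 24 h exposure. Reporter mRNA read by RT-PCR, FAM labelling, HpaI digestion and capillary electrophoresis. Bidirectional fit versus DMSO.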

[11] = ATG_GRE_CIS: Attagene CIS-FACTORIAL HepG2 Assay for human Glucocorticoid Response Elements (GRE) (AID 2282947); conditions: HepG2 GRE cis-reporter, Attagene multiplex mRNA; actives raise or lower the signal
Summary of the method: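 Transiently transfected HepG2 cells carrying GRE cis-reporter units (endogenous TF activity) dosed 24 h; reporter mRNA quantified by RT-PCR, 6-FAM labelling, HpaI digestion and capillary electrophoresis. Bidirectional fit versus DMSO baseline.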

[12] = ATG_ISRE_CIS: Attagene CIS-FACTORIAL HepG2 Assay for human Interferon Regulatory Factor 1 (IRF1) binding to an Interferon-Stimulated Response Element (ISRE) (AID 2282948); conditions: HepG2 ISRE cis-reporter (Attagene), mRNA transcription readout; actives raise or lower the signal
Summary of the method: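 Cell-based cis-reporter assay; HepG2; 24 h exposure; reporter mRNA by RT-PCR plus capillary electrophoresis fluorescence; activity in either direction scored relative to DMSO.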

[13] = ATG_M_32_CIS: Attagene CIS-FACTORIAL HepG2 Assay for M32 Transcription Factor (Internal Marker) (AID 2282949); conditions: HepG2 Attagene cis-factorial M32 reporter, mRNA; actives raise or lower the signal;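 further: background control marker of the multiplexed CIS panel rather than a real target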
Summary of the method: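 HepG2 cells transiently transfected with multiplexed cis-regulated reporter units, dosed 24 h. Reporter mRNA quantified by RT-PCR, 6-FAM labelling, HpaI digestion and capillary electrophoresis; bidirectional fit vs DMSO.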

[14] = target: Hypoxia-inducible factor 1-alpha (Homo sapiens) (UniProt Q16665); experiment: ATG_HIF1a_CIS: Attagene CIS-FACTORIAL HepG2 Assay for human Hypoxia Inducible Factor 1 (HIF1A) (AID 2282951); conditions: HepG2 Attagene cis-factorial HIF1a reporter transcription; actives raise or lower the signal
Summary of the method: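 Fluorescence intensity of capillary-separated, 6-FAM-labelled reporter amplicons gives mRNA induction in HepG2 cells carrying transfected cis-promoter reporter units; cells exposed 24 h, responses fitted up or down from DMSO.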

[15] = target: Hepatocyte nuclear factor 6 (Homo sapiens) (UniProt Q9UBC0); experiment: ATG_HNF6_CIS: Attagene CIS-FACTORIAL HepG2 Assay for human Hepatocyte Nuclear Factor 6 (HNF6) (AID 2282952); conditions: HepG2 Attagene cis-factorial HNF6 reporter transcription; actives raise or lower the signal
Summary of the method: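 HepG2 cells transiently transfected with cis-element-driven multiple reporter transcription units, dosed 24 h; reporter mRNA quantified by RT-PCR, FAM primer extension, HpaI digestion and capillary electrophoresis; bidirectional fit versus DMSO baseline.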

[16] = target: Heat shock factor protein 1 (Homo sapiens) (UniProt Q00613); experiment: ATG_HSE_CIS: Attagene CIS-FACTORIAL HepG2 Assay for human Heat Shock Transcription Factor 1 (HSE) (AID 2282953); conditions: HepG2 HSE cis-reporter, Attagene RNA transcription; actives raise or lower the signal
Summary of the method: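 Liver-derived HepG2 cells carry transiently introduced multiple reporter units governed by cis promoters. Reporter RNA measured 24 h post-dose through reverse transcription, PCR amplification, fluorescent labelling and capillary electrophoresis, normalised to DMSO.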

[17] = ATG_MRE_CIS: Attagene CIS-FACTORIAL HepG2 Assay for human Metal Responsive Element (MRE) (AID 2282954); conditions: HepG2 MRE cis-reporter transcription, Attagene multiplex; actives raise or lower the signal
Summary of the method: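 HepG2 cells transiently transfected with cis-element-driven reporter units; mRNA measured 24 h after dosing. Reporter transcripts quantified by RT-PCR, FAM labelling, HpaI digestion and capillary electrophoresis; bidirectional fit versus DMSO.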

[18] = ATG_PBREM_CIS: Attagene CIS-FACTORIAL HepG2 Assay for human Phenobarbital-responsive Enhancer Module (PBREM) (AID 2282955); conditions: HepG2 PBREM cis-reporter, Attagene multiplexed transcription; actives raise or lower the signal
Summary of the method: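 Cells were transfected with cis-element reporter units and treated for 24 h, after which RNA was extracted and reporter transcripts measured by RT-PCR and capillary electrophoresis.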

[19] = ATG_M_61_CIS: Attagene CIS-FACTORIAL HepG2 Assay for M61 Transcription Factor (Internal Marker) (AID 2282937); conditions: HepG2 Attagene CIS-FACTORIAL M61 internal marker reporter; actives raise or lower the signal
Summary of the method: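 Endogenous transcription factor activity in HepG2 is read through transiently transfected cis-element reporter units. After 24 h dosing, RNA undergoes reverse transcription, PCR and primer extension with 6-FAM before capillary electrophoresis; DMSO-referenced bidirectional fit.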

Measured: AC50

Sequence of Hepatocyte nuclear factor 6 (Homo sapiens) (Q9UBC0 whole entry, looked up): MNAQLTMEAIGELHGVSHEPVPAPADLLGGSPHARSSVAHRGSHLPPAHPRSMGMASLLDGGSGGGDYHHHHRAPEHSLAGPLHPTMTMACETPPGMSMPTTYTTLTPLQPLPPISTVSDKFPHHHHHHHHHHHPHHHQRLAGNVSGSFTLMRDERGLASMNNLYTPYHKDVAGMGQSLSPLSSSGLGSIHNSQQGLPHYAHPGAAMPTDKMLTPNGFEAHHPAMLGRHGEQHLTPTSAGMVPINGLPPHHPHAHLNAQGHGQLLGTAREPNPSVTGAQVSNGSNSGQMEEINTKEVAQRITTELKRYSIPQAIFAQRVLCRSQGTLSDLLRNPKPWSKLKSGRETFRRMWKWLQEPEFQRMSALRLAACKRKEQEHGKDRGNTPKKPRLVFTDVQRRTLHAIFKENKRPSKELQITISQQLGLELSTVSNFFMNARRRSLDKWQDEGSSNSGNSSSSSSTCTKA
Sequence of Bile acid receptor (Homo sapiens) (Q96RI1 whole entry, looked up): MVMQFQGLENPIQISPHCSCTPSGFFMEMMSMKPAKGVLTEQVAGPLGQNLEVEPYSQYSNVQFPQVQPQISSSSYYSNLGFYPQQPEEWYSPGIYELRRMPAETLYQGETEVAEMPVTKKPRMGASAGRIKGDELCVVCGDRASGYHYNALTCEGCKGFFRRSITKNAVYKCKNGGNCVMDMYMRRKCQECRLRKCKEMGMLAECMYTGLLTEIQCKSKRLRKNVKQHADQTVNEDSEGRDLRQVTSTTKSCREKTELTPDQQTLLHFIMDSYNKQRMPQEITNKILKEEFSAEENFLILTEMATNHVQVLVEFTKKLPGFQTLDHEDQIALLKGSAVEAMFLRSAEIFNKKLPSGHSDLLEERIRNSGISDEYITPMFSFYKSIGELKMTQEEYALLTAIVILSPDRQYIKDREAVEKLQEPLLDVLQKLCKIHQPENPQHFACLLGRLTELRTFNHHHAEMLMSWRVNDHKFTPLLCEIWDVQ
Sequence of Heat shock factor protein 1 (Homo sapiens) (Q00613 whole entry, looked up): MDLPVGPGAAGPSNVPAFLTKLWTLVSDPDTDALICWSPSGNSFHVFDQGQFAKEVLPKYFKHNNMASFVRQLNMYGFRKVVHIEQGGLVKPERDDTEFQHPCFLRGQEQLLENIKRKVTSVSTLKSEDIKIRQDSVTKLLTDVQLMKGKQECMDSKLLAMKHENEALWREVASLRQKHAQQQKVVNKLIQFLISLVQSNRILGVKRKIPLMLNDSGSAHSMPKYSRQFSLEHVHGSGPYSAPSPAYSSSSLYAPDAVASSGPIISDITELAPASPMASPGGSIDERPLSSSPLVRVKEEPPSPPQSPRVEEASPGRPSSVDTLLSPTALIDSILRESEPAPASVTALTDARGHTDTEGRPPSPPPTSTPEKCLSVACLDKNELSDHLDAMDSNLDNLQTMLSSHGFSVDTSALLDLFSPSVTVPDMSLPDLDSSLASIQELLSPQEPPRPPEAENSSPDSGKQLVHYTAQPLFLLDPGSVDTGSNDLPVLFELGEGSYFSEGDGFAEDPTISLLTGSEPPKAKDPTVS
Sequence of Hypoxia-inducible factor 1-alpha (Homo sapiens) (Q16665 whole entry, looked up): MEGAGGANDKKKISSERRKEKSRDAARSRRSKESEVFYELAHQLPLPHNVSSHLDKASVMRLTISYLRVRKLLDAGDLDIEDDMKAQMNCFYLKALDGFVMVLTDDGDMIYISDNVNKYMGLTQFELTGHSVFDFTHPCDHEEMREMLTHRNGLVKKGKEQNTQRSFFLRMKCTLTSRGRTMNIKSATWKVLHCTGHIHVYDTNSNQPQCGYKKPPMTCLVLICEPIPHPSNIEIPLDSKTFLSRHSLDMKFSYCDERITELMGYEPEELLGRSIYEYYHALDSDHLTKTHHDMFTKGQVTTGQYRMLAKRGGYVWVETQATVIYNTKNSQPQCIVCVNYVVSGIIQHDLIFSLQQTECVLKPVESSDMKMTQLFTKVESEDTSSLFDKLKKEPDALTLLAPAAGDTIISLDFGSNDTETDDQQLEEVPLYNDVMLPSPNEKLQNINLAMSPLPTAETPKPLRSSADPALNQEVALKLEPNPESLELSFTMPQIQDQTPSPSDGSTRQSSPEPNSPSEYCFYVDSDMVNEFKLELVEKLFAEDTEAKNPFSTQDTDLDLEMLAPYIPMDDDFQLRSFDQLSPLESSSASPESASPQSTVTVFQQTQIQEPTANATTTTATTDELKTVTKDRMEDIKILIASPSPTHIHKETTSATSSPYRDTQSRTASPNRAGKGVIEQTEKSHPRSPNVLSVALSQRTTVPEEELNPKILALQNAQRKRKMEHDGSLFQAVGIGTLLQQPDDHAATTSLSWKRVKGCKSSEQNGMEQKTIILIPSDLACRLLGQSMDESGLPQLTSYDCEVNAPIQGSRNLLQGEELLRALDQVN
Sequence of Hepatocyte nuclear factor 3-beta (Homo sapiens) (Q9Y261 whole entry, looked up): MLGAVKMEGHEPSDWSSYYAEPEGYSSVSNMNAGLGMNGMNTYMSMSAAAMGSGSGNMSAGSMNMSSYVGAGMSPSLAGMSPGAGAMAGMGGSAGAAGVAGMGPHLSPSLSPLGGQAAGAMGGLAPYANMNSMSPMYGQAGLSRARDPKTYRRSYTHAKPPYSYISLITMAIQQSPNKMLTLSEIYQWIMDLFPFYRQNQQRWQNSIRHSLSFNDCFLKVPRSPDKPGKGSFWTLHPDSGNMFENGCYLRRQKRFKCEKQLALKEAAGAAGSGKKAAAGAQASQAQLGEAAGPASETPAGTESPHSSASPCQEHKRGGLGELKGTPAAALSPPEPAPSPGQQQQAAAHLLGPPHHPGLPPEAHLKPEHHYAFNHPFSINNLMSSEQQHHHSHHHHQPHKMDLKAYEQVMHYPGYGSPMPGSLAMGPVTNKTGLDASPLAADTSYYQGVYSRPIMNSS

COC(=O)c1ccccc1CS(=O)(=O)NC(=O)Nc1nc(OC)cc(OC)n1
active: [1] 125 µM
inactive: [1] | [2] | [3] | [4] | [5] | [6] | [7] | [8] | [9] | [10] | [11] | [12] | [13] | [14] | [15] | [16] | [17] | [18]

CCC(C)Nc1c([N+](=O)[O-])cc(C(C)(C)C)cc1[N+](=O)[O-] (stereo not drawn)
active: [4] 5.96 µM
not listed: [10] | [16] | [17] | [18] | [19]
inactive: all other assays above

Oc1cc(Cl)ccc1Oc1ccc(Cl)cc1Cl
active: [1] 13.4 µM | [2] 11.3 µM [middle of 4 runs] | [5] 7.09 µM and 17.9 µM and 5.97 µM | [11] 11.1 µM | [12] 13.5 µM [middle of 4 runs] | [16] 17.4 µM and 9.05 µM | [18] 2.91 µM and 3.38 µM and 17.3 µM
inactive: [1] | [2] | [3] | [5] | [6] | [7] | [9] | [10] | [11] | [12] | [13] | [14] | [16] | [18]

O=[N+]([O-])c1c(Cl)c(Cl)c(Cl)c(Cl)c1Cl
active: [2] 90.8 µM | [4] 12.9 µM | [14] 37.6 µM | [16] 80.8 µM | [17] 50 µM
not listed: [8] | [10] | [15]
inactive: all other assays above

CCC(C)(C)C(=O)OC1=C(c2ccc(Cl)cc2Cl)C(=O)OC12CCCCC2
active: [5] 1.69 µM
not listed: [15] | [17]
inactive: all other assays above

CCOc1nc(NC)nc(NC(=O)NS(=O)(=O)c2ccccc2C(=O)OC)n1
not listed: [15] | [17] | [19]
inactive: all other assays above
